Only a selection was taken, and hits are over-represented in it overall.
ERK EGF inh: qHTS Assay for Inhibitors of the ERK Signaling Pathway using a Homogeneous Screening Assay; Stimulation with EGF. HEK293-V1b, EGF-stimulated phospho-ERK AlphaScreen. Potency, µM (titrated, usually from 11.5 µM), for inactives: top-dose activity change, negative = inhibition, actives largely listed as inhibitors. 0.41% of 130,000 active. AID 1454, 2008; active = well fitted inhibition curve with a large enough effect;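 also: plate controls were stimulated vehicle wells for no effect and unstimulated vehicle basal for full effect; nearly all actives have a fitted effect of over 55% in size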
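HEK293 cells stably expressing V1b receptor, serum-reduced (1% FBS) overnight, pretreated 30 min with compound, then stimulated 5 min with 25 nM EGF; phospho-ERK detected by AlphaScreen SureFire. AC50 from Hill fits, normalized to DMSO and EGF.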
Starred values were filed as active, the others as inactive; ! = not confirmed by another sample; [ ] = remark or other dose. Potency is read from the fitted curve at half-maximal effect.

SMILES	ERK EGF inh
COc1ccc(NC(=O)N2CCCC3(CCN(C(=O)c4cccn4C)CC3)C2)cc1	-1%
O=S(=O)(Cc1ccccc1)N=Nc1c(O)[nH]c2ccc(Br)cc12	2%[57.5 µM]
CC(=O)c1cccc(NC(=O)C(=O)Nc2cccc3ccccc23)c1	5%
Nc1nc(SCc2ccc([N+](=O)[O-])cc2)c2ncn([C@@H]3O[C@H](CO)[C@H](O)[C@H]3O)c2n1	-4%
C=CC[C@@](C(C)=O)(C(=O)OC)C(NC(=O)OC(C)(C)C)c1ccccc1 (stereo partly drawn)	1%
C=C(C)C(O)/C=C/c1ccc(C(F)(F)F)cc1 (stereo not drawn)	-1%
CC(C)NC(=O)N1CC2(CCN(S(=O)(=O)c3ccccc3)CC2)C1	1%
Cc1ccc2c(c1)-c1c(ssc1=S)C(C)(C)N2C(=O)c1ccco1	13µM*
CC(C)(C)c1ccc(S(=O)(=O)/C=C/C#N)cc1	20%
COc1ccc(/C=C2\SC(=O)N(CC(=O)NCCC(C)C)C2=O)cc1OC	1%[57.5 µM]
CCN(CC)c1ccc(/C=C2/SC(=O)N(C(C)C)C2=O)o1	28µM*
COc1ccc2cc(C(=O)C3CCCN(C(=O)CCc4cnn(C)c4)C3)ccc2c1 (stereo not drawn)	-12%[57.5 µM]
CCCCC/C=C\C/C=C\C[C@H](O)/C=C/C=C\CCCC(=O)O	3%
O=C(CN1CCc2ccccc21)NN1CC(=O)N(c2ccc(Cl)cc2)CC1=O	18µM*
CCCOc1ccc(C(=O)Nc2ccc(S(=O)(=O)Nc3cc(C)nc(C)n3)cc2)cc1	6%[57.5 µM]
COc1cc(C)c(NC(=S)Nc2cccc(Cl)c2)cc1OC	-4%
CCn1c(SCC(=O)NCc2ccccc2)nnc1-c1cccnc1	-6%
O=C(N/N=C/c1cn(-c2ccccc2)nc1-c1cc2ccccc2o1)c1cccnc1	7.1µM*
Cc1csc(SCC(=O)NCc2cccc(Cl)c2)n1	0%
CN(C)S(=O)(=O)c1cccc2c1C(=O)c1ccccc1C2=O	1%
Nc1c(O)ccc2c1C(=O)c1ccccc1C2=O	28µM*
COc1ccc(CCN=Cc2c(C)[nH]n(-c3ccc([N+](=O)[O-])cc3)c2=O)cc1OC	-7%
COCCN=C1OC(=O)N2C(=O)C3=C4C(C[C@H]5C(=O)N(c6ccccc6)C(=O)[C@H]5[C@H]4[C@@]12Cc1ccccc1)[C@H]1C(=O)N(c2ccccc2)C(=O)[C@H]1[C@H]3C (stereo partly drawn)	3%
COc1c2c(nc3ccccc13)O[C@H]([C@@](C)(O)CO)C2	9%[25.7 µM]
CC(C)C[C@@H](CC(=O)N[C@H](CC(=O)N[C@@H]1CCNC[C@H]1C(=O)N[C@H](CC(=O)N[C@@H](CCC(=O)O)CC(=O)O)Cc1ccccc1)C(C)C)NC(=O)[C@@H]1CNCC[C@H]1N	-16%
SMILES	ERK EGF inh
CCCCC[C@H](O)/C=C/C=C\C/C=C\C=C\[C@@H](O)CCCC(=O)O	-13%
Cc1ccc(C(=O)N/N=C\c2ccc(-c3ccc(Cl)c(Cl)c3)o2)cn1	18µM*
O=[N+]([O-])c1ccccc1N/N=C/c1cccc(O)c1O	2%[57.5 µM]
Clc1ccccc1C(c1ccccc1)(c1ccccc1)n1ccnc1	22µM*!
COc1ccc(C)cc1N1C(=N)/C(=C2/Nc3ccccc3S2)C(c2ccccc2)C1=O (stereo not drawn)	20µM*
COC(=O)N/N=C/c1ccc([N+](=O)[O-])o1	-11%
C=C(C)C(=O)/C=C/c1ccc(C(F)(F)F)cc1	-7%
COc1cc(C2c3cc4c(cc3C(OC3OC5COC(C)O[C@@H]5C(O)C3O)C3COC(=O)C23)OCO4)cc(OC)c1O (stereo partly drawn)	3%
CCN(CC)CCNc1nc2nonc2nc1NCCN(CC)CC	5%[57.5 µM]
CCCCC[C@H](O)/C=C/[C@@H]1[C@@H](C/C=C\CCCC(=O)O)[C@H](O)C[C@H]1O	-4%
COc1ccc2c(c1)O[C@@H](c1ccc3c(c1)OCO3)[C@H](O)C2=O	-3%
Cc1nn(-c2ccccc2)c(N2CCCC2)c1/C=N/Nc1ccc(S(=O)(=O)Nc2ccccc2)cc1[N+](=O)[O-]	4%
Cc1noc(C)c1C(=O)N1CCC[C@@]2(CCN(C(=O)Nc3ccccc3)C2)C1	0%
CCCOc1ccc(/C=N/Nc2ccccc2[N+](=O)[O-])c(OCCC)c1	11µM*
NS(=O)(=O)c1ccc(Oc2ccc(S(N)(=O)=O)cc2)cc1	-10%
CCN(CC)c1ccc(/C=C(/C#N)C(=O)NC(C)C)o1	-7%
O=C(NC(=S)Nc1ccccc1N1CCN(C(=O)c2ccccc2)CC1)c1cccs1	6%[57.5 µM]
O=C1OCCN1/N=C\c1ccc([N+](=O)[O-])o1	-7%[25.7 µM]
CC(CNc1ccccc1O)C(=O)O (stereo not drawn)	5%
CCOC(=O)CNC(=O)O[C@@H]1C(=O)c2cc(Br)ccc2O[C@H]1c1cccc(OC)c1	5%
CCC1=C2CC[C@H]3C(=O)NC(=O)[C@H]3[C@H]2[C@@]2(C)C(=NCC3CC3)OC(=O)N2C1=O	-9%
Cc1ccc(-n2[nH]c(C)c(/C=N/Nc3ccc([N+](=O)[O-])cc3[N+](=O)[O-])c2=O)cc1C	16µM*
COc1ccc(-c2csc(NC3=NCCCCC3)n2)cc1	10%
Cc1ccc(-c2nnc(N3CCN(C(=O)COc4cccc(C)c4)CC3)c3ccccc23)cc1	40µM*
NC(=O)CC[C@H](NC(=O)c1ccc(F)cc1)C(=O)OCC(=O)NCc1ccc(F)cc1	-4%
SMILES	ERK EGF inh
Cc1cccc(C)c1NC(=O)CNCC(=O)N(C)C	2%
Cc1nc(NC2CCCCC2)c2nc(-c3ccccc3)n(CCN3CCCC3)c2n1	5%
CC[n+]1ccccc1/C=C/c1ccc(N(C)C)cc1	-3%
O=C(Nc1nc2c(s1)CCCC2)c1ccc(S(=O)(=O)N2CCCc3ccccc32)cc1	1%
COC(=O)c1ccc(C(NC(=O)OCc2ccccc2)/C(F)=C/[C@@H](C)C(=O)NCCN2CCOCC2)cc1 (stereo partly drawn)	-4%
Cc1cc(C(=O)CSc2nc3ccccc3[nH]2)c(C)n1Cc1ccco1	18µM*
O=C1CN(C(=O)CNCc2cccc(Cl)c2)c2ccccc2N1	5%[57.5 µM]
COc1ccc2nc(N=Nc3ccc(O)c4ccccc34)sc2c1	7.1µM*
CCOC(=O)NC[C@H](Cc1ccc(OCCc2nc(-c3ccccc3)oc2C)cc1)N/C(C)=C\C(=O)c1ccc(C(F)(F)F)cc1	8%
O=c1c(-c2ccc(O)cc2)coc2c(C3OC(CO)C(O)C(O)C3O)c(O)ccc12 (stereo not drawn)	0%
CCCC(=O)Nc1nc(CC(=O)OCC)cs1	3%
Cc1ccc(/C=N/NC(=O)CC(=O)NCc2cccnc2)cc1	-7%
COc1cccc(Cn2c(=O)c(-c3cccc(F)c3)nc3cncnc32)c1	-4%
COc1cccc(Nc2nc3ccc(OC)cc3s2)c1	6%

From PubChem BioAssay
